Measured values: PubChem BioAssay AID1224853 (National Center for Advancing Translational Sciences (NCATS), 2016)
Results filed as inconclusive are left out. A call without a number means that no potency is given here. Active and inactive are the calls of the source. Calls follow the shape of the dose curve; as a rule, active = well fitted inhibition curve with a large enough effect; inconclusive = small, poorly fitted or top-dose-only effect; inactive = no such curve, though single readings can be large or run the other way.

Assay: Confirmation assay for measurement of the activity of small molecule inhibitors on Zika virus induced Caspase-3 activity in human astrocytoma cells
Details: SNB-19 ZIKV-induced caspase-3/7, luminescence, 6 h; series mostly up to 46.1 µM
Procedure, shortened: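 SNB-19 astrocytoma cells pretreated with compound 1 h, then infected with ZIKV (2 FFU/cell) for 6 h at 37 C. Caspase-3/7 luminescence read; percent inhibition normalized to uninfected and infected wells.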

SMILES | Potency
C[C@@H](N)c1ccc(C(=O)Nc2ccnc3[nH]ccc23)cc1 | inactive
Cc1nc(-c2ccc(OCC(C)C)c(C#N)c2)sc1C(=O)O | 2.45 µM (active)
CCCCC1C(=O)N(c2ccccc2)N(c2ccc(O)cc2)C1=O (centres undefined) | inactive
CCC(C)SSc1ncc[nH]1 (centres undefined) | inactive
O=C(O)c1ccccc1NCCc1ccccc1 | inactive
Cc1cccc(C#Cc2ccccc2)n1 | 4.89 µM (active)
Cc1c(N)c(=O)n(-c2ccccc2)n1C | inactive
CN(C)c1ccc(C(=C2C=CC(=[N+](C)C)C=C2)c2ccccc2)cc1 | inactive
Cc1oncc1C(=O)Nc1ccc(C(F)(F)F)cc1 | 3.08 µM (active)
O=S(=O)(O)CCSSCCS(=O)(=O)O | inactive
Cc1ccc(O)c(-n2nc3ccccc3n2)c1 | 7.74 µM (active)
CC(=O)Nc1ccc([C@H](C)C(=O)Nc2ncc(C(C)C)s2)cc1 | 9.75 µM (active)
CCCCCCOc1ccccc1C(N)=O | inactive
CCN1/C(=C/C=C/c2sc3ccccc3[n+]2CC)Sc2ccccc21 | inactive
O[C@@H](COc1cccc2ncccc12)CN1CCN(C2c3ccccc3[C@@H]3[C@H](c4ccccc42)C3(F)F)CC1 (some centres undefined) | inactive
COc1ccc(NC(=O)/C=C/c2ccc(Cl)cc2)cc1 | 3.46 µM (active)
Oc1cc(O)cc(/C=C/c2ccc(O)c(O)c2)c1 | 6.15 µM (active)
O=C(Nc1ccc(C(=O)O)c(O)c1)c1ccccc1 | 6.15 µM (active)
CC[C@@]1(O)C[C@H](O[C@H]2C[C@H](N(C)C)[C@H](O[C@H]3C[C@H](O)[C@H](O[C@H]4CCC(=O)[C@H](C)O4)[C@H](C)O3)[C@H](C)O2)c2c(cc3c(c2O)C(=O)c2c(O)cccc2C3=O)[C@@H]1C(=O)OC | inactive
